Screens: PubChem BioAssay, several laboratories
A selection: hits, their analogues and other compounds. The true share with any hit is near 3.4%.
Mcl1 Noxa PPI – Mcl-1/Noxa interaction inhibition. Q07820. TR-FRET Mcl-1/Noxa peptide binding, 2 h. inhibition, % at 21.7 µM. 220,000 compounds, 1.5% hits. AID 1022;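 active = compounds that cut the protein-peptide binding signal by more than 50% relative to plate controls in a single-dose test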;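 also: His-tagged Mcl-1 with rhodamine Noxa BH3 peptide and terbium anti-His antibody; 0% = Mcl-1 plus Noxa peptide wells and 100% = peptide-only wells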
Target sequence (Q07820 whole entry, looked up): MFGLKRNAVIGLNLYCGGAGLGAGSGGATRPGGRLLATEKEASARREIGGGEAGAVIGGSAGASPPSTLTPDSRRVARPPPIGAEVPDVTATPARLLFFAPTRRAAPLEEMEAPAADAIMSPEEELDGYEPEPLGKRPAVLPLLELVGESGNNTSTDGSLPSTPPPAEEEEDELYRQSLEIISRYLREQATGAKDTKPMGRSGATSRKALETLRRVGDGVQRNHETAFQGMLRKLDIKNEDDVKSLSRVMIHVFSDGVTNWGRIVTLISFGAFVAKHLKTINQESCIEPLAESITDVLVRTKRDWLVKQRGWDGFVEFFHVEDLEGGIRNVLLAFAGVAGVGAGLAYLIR
Mcl1-Bid inh – disrupts binding of human Mcl-1 to Bid peptide; TR-FRET Mcl-1/Bid-Dy647 peptide binding, 1536-well; 220,000 compounds, 0.97% hits; Q07820; inhibition, % at 21.7 µM;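 active = compounds that cut the binding signal by more than half at the single screening dose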;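 also: His-tagged Mcl-1 with europium anti-His antibody binding Bid BH3 peptide; 0% = Mcl-1 plus peptide wells and 100% = peptide-only wells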
Bim-Mcl-1 – human Bim-Mcl-1 interaction inhibition. Bead-based flow cytometry, Bim peptide-Mcl-1 binding. 190,000 compounds, 0.1% hits. Q07820. inhibition, % at 10 µM; in the data active = inhibition above about 40%;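 also: 0% = no compound tracer wells and 100% = peptide blocker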
14-3-3 Bad inh – disrupts binding of bovine 14-3-3 zeta to phospho-Bad peptide. P63103. TR-FRET 14-3-3zeta/Dy647-pBad peptide displacement, 1 h. 220,000 compounds, 0.71% hits. inhibition, % at 21.7 µM;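 active = inhibition above about 70%, limit read from the data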;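 also: 0% = full 14-3-3 plus peptide FRET controls and 100% = background without 14-3-3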
NCF1 inh – inhibitors of human p47phox binding | P14598 | p47phox/p22phox peptide binding, fluorescence polarization, 2 h | inhibition, % at 24.7 µM | 220,000 compounds, 0.53% hits | AID 1274;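 also: 0% = p47phox with labelled peptide and 100% = labelled peptide alone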
eIF4E-4G inh – inhibitors of eIF4E and eIF4G interaction in translation initiation; P63073+Q04637; TR-FRET eIF4E-eIF4GI(517-606) binding, 2 h; inhibition, % at 21.7 µM; 220,000 compounds, 0.37% hits; AID 782;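 also: 0% = full FRET control wells and 100% = background wells lacking eIF4GI fragment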
Starred values were filed as active, the others as inactive; x = no result given; + = active, no number; ! = repeats disagree; [ ] = another dose, or the depositor's remark.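 The calls were made as follows, unless noted: active = inhibition above about 30% (limit read from the data); inactive = the rest.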

SMILES	Mcl1 Noxa PPI	Mcl1-Bid inh	Bim-Mcl-1	14-3-3 Bad inh	NCF1 inh	eIF4E-4G inh
CCn1c(-c2csc3ccccc23)n[nH]c1=S	8	-23	-8	-30	-5	-6
Cc1cc(=O)[nH]n(CCO)c1=O	-1	-10	x	3	-18	-2
O=C(NCc1cn(-c2ccccc2)nc1-c1ccccc1)c1cccc([N+](=O)[O-])c1	10	-10	-6	-3	-8	3
CCN(CC)CCCNC(=S)N(Cc1cccnc1)Cc1cc2cc(C)ccc2[nH]c1=O	4	-66	x	5	-9	0
COc1ccc(Nc2nc(-c3cccs3)cs2)c(OC)c1	29	3	-1	78*	-6	6
O=C(Cc1cccs1)N/N=C/C=C\c1ccco1	90*	-17	-2	-20	-6	0
Cc1c(/C=N/NC(=O)c2ccc(Br)o2)cnn1C	-11	-17	x	-2	-2	1
CN1CCCN(Cc2ccccc2C(F)(F)F)CC1	10	31	-4	81*	7	94*
COc1ccc(N2C(=O)CC(NC34CC5CC(CC(C5)C3)C4)C2=O)c(OC)c1 (stereo not given)	33	57*	1	3	1	1
COc1ccc(OC)c(NC(=O)c2ccc(CN3CCOCC3)cc2)c1	10	-11	2	8	2	-8
COC(=O)c1ccccc1NC(=O)c1ccc(COc2ccc3c(c2)CCC3)cc1	10	58*	0	2	-6	1
O=C(CNc1n[nH]c(=O)[nH]c1=O)N/N=C/C1CC=CCC1 (stereo not given)	23	-19	x	-1	-5	-4
Nc1nc2ccccc2n1C(=O)c1cccs1	22	9	-3	8	-3	-1
Cc1ccc(CNC(=O)c2ccc3nc4[nH]c5ccccc5c4nc3c2)cc1	15	68*	0	37	-6	2
COc1ccc(CN2CCOCC2)c(C)c1C	27	28	-2	71*	0	2
O=C(c1ccc2c(c1)N(Cc1cccc(Cl)c1)C(=O)c1ccccc1S2(=O)=O)N1CCN(c2ccccn2)CC1	-4	11	0	4	-10	-1
CCc1ccc(CCC(=O)Nc2ccc(C)cc2C)o1	38	84*	-1	4	-3	4
Cc1ccc(CNS(=O)(=O)c2ccc3c(c2)CCN3C(=O)CCCC(=O)O)cc1	18	-30	2	-2	0	-3
CC(C)(C)OC(=O)N1CCC[C@H]1c1nnc(SCc2cccc(Cl)c2)o1	22	-19	x	-12	-5	-1
O=C(Nc1ccc(CN2CCOCC2)cc1)c1ccc(-c2cccc(Cl)c2)o1	-8	-30	-3	32	-25	5
c1ccc(-c2cc(-c3nn4c(-c5ccco5)nnc4s3)c3ccccc3n2)cc1	51*	38	4	5	-11	6
CC(C)c1ccc(NC(=O)c2cccc(Br)c2)cc1	-4	7	-1	10	-2	2
CC(=O)Nc1nc(-c2ccc(Cl)cc2)nc(C)c1C(C)=O	20	-13	-1	86*	-11	24
O=C(Nc1ccccc1)N1CCN(Cc2ccc3c(c2)OCO3)CC1	-7	58*	-2	60	-11	4
CCCC(=O)c1ccc(O)cc1O	-10	-102	x	-6	-16	-3
COC(=O)CSc1nnc(-c2cccc(NC(=O)c3ccc(C)cc3)c2)n1C	-4	3	-2	37	-2	72*
COc1ccc(/C=C/C(=O)c2ccc(NC3=NCCCS3)cc2)cc1OC	51*	-19	5	-16	-28	-2
NS(=O)(=O)c1ccc(CCNC(=O)c2cc(-c3cc(Cl)ccc3O)n[nH]2)cc1	14	-6	x	-4	-10	4
O=c1n(S(=O)(=O)c2cccc3cccnc23)c2ccccc2n1S(=O)(=O)c1cccc2cccnc12	10	91*	-6	8	-3	1
O=C(Nc1ccc(F)cc1)Nc1ccc(Oc2ncnc3cc(Cl)ccc23)nc1	-19	92*	x	5	-6	-9
